Test results taken from PubChem BioAssay AID743144 (Broad Institute, 2013).
Entries with a potency or affinity are not part of this list. Records with an inconclusive call do not appear. A number with no mark means an inactive call. No rule for the calls is given here.

Test: cytotoxicity in COV362 ovarian cancer cells, dose response, cytotoxicity control for PAX8 inhibitor project, cell-based, plate reader, dry powder, SA12 (AID 743144)
Conditions: series mostly up to 35 µM; activity change, negative = cytotoxicity: at the top concentration

| SMILES | activity change, negative = cytotoxicity |
| --- | --- |
| COc1ccc(S(=O)(=O)Nc2ccc3c(c2)CC(=O)N([C@@H](C)CO)C[C@@H](C)[C@@H](CN(C)Cc2ccc(-c4ccccc4)cc2)O3)cc1 | 13.2% |
| O=S(=O)(Nc1cccc2cccnc12)c1ccccc1 | -14.5% [at 12 µM] |
| O=C(CN1C(=O)c2ccccc2S1(=O)=O)c1ccccc1Cl | 6.01% [at 50 µM] |
| COc1ccc(S(=O)(=O)N2CCCCN3[C@H](CO)[C@H](c4ccc(C#CC(C)C)cc4)[C@H]3C2)cc1 | 19.2% [at 16 µM] |
| N#C[C@H]1[C@@H](c2ccc(C3=CCCC3)cc2)[C@@H](CO)N1C(=O)NC1CCCCC1 | 9.28% |
| C[C@H](CO)N1C[C@H](C)[C@@H](CN(C)Cc2ccc(C(F)(F)F)cc2)Oc2ccc(NS(=O)(=O)c3ccc(Cl)cc3)cc2CC1=O | 3.8% [at 16 µM] |
| O=C(C[C@H]1CC[C@H]2[C@@H](COC[C@@H](O)CN2S(=O)(=O)c2cccc(Cl)c2)O1)Nc1ccc(-c2ccccc2)cc1 | -17.3% |
| C[C@H](CO)N1C[C@H](C)[C@@H](CN(C)Cc2ccc(-c3ccccc3)cc2)Oc2ccc(NC(=O)C3CC3)cc2CC1=O | 25.9% |
| C[C@@H]1CN([C@H](C)CO)C(=O)CCCn2cc(nn2)CO[C@H]1CN(C)C(=O)Nc1ccc(-c2cccs2)cc1 | -10% |
| COc1cccc(-c2ccc([C@H]3[C@@H](CO)N(C(=O)Cc4ccccc4)[C@H]3C#N)cc2)c1 | -1.15% |
| COCC(=O)N1[C@H](CO)[C@H](c2ccc(-c3cccnc3)cc2)[C@@H]1C#N | 2.03% |
| N#C[C@@H]1[C@@H](c2ccc(C3=CCCCC3)cc2)[C@@H](CO)N1C(=O)NC1CCCCC1 | 5.18% |
| CC(C)c1cc(C(=O)OCC(=O)N2CCN(C(=O)c3ccco3)CC2)c(O)c(C(C)C)c1 | 0.074% [at 50 µM] |
| COc1ccccc1C#Cc1ccc([C@@H]2[C@@H](C#N)N(C(=O)C3CCCCC3)[C@H]2CO)cc1 | -15.9% |
| O=C(CCS(=O)(=O)c1ccccc1)Nc1nc2ccc(F)cc2s1 | -15.5% [at 50 µM] |
| N#C[C@@H]1[C@H](c2ccc(C#CC3CCCCC3)cc2)[C@H](CO)N1S(=O)(=O)c1ccccc1 | -33.3% |
| C[C@H](CO)N1C[C@H](C)[C@@H](CN(C)Cc2ccc(C(F)(F)F)cc2)OCCCC[C@H](C)Oc2ccc(NS(=O)(=O)c3ccc(F)cc3)cc2C1=O | -16.1% |
| N#C[C@@H]1[C@@H](c2ccc(-c3cccc(F)c3)cc2)[C@H](CO)N1C(=O)NC1CCCC1 | 4.43% |
| O=C1/C(=C/c2cccc(Br)c2)SC(=S)N1CCC(=O)N(CCO)c1ccccc1 | -11.7% [at 50 µM] |
| CCCC#Cc1ccc([C@@H]2[C@@H](C#N)N(S(=O)(=O)c3cccc(F)c3)[C@H]2CO)cc1 | -1.4% |
| N#C[C@H]1N[C@H](CO)[C@@H]1c1ccc(C#Cc2ccccc2F)cc1 | 11.2% |
| COc1cccc(C#Cc2ccc([C@@H]3[C@@H](C#N)N(C(=O)C4CCCC4)[C@@H]3CO)cc2)c1 | 1.78% |
